Screening data (PubChem BioAssay)
NRP1-CendR mod: NRP-1/CendR interaction modulation; O14786; FAM-RPARPAR peptide binding to NRP-1, fluorescence polarization; inhibition, % at 25 µM; actives 0.85% (n = 360,000); AID 602438;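 active = inhibition or corrected inhibition above about 18%, plus a signal ratio from 0.5 to 1.5, limit read from the data, passing the limit was not always enough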
ADAM17 inh: inhibits human ADAM17; P78536; recombinant ADAM17, EDANS/DABCYL FRET peptide cleavage; inhibition, % at 6.95 µM; actives 0.83% (n = 370,000);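 active = inhibition above the mean of compounds lying between control limits plus 3 SD, set per campaign, cut at about 8.5% in these data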;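 also: 0% = DMSO-only wells as the low control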
ADAM10 inh: inhibitors of human ADAM10 | actives 0.62% (n = 370,000) | inhibition, % at 7 µM | AID 720582 | recombinant ADAM10, EDANS/DABCYL FRET peptide cleavage, 3 h;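 active = inhibition above a per-campaign cutoff equal to the mean of compounds falling between control-based bounds plus 3 SD, cut at about 20% in these data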;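 also: 0% = DMSO wells while the 100% control is not disclosed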
Target sequence (O14672 214-748 limits assumed): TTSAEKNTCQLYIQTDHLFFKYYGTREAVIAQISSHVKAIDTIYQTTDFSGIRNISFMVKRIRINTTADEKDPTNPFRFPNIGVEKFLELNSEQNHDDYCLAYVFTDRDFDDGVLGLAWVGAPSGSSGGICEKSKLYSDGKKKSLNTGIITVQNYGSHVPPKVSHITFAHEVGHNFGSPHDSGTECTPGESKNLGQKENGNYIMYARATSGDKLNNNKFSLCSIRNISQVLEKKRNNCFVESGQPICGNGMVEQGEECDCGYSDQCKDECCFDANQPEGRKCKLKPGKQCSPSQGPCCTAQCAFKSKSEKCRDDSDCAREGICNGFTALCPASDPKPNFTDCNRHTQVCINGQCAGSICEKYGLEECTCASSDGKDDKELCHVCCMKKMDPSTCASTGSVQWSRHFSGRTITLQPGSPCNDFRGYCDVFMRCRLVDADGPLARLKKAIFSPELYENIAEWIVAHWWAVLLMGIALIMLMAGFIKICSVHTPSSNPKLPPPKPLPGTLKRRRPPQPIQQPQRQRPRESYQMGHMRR
HGIII-sPLA2 inh: Blocks human group III sPLA2 activity; Q9NZ20; QFRET BODIPY PC-A2 liposome hydrolysis, fluorescence; inhibition, % at 12.2 µM; actives 0.56% (n = 370,000);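 active = inhibition above mean plus 3 SD of compounds lying within the high and low control bounds, cut at about 19% in these data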;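 also: 0% = median of test compound wells and 100% = no enzyme DMSO wells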
KLK7 zymogen act: activates the human kallikrein-7 zymogen. P49862. purified proKLK7, EDANS-DABCYL substrate fluorescence; 100% is mature enzyme control, 0% vehicle. activation, % at 7 µM. actives 0.9% (n = 370,000);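 active = activation above the mean of all tested compounds plus 3 SD, computed per campaign excluding outliers beyond control limits, cut at about 13% in these data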
proKLK7 act conf: confirmation of human kallikrein-7 zymogen activators; shares compounds with KLK7 zymogen act; purified proKLK7, EDANS-DABCYL substrate fluorescence; scaled: vehicle 0, mature enzyme 100; activation, % at 7 µM; actives 68% (n = 3,200); AID 686949;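 active = activation, as change over the incubation, above the mean of all tested compounds plus 3 SD, cut at about 13% in these data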
EDANS interfere: counter-screen for kallikrein-7 activators: EDANS-DABCYL optical interference | activation, % at 7 µM | shares compounds with KLK7 zymogen act | AID 686952 | actives 80% (n = 3,200) | EDANS-DABCYL substrate fluorescence interference, no enzyme, 4 h; solvent 0%, active enzyme control 100%;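 active = activation above the all-compound mean plus 3 SD, ignoring values outside control-based bounds, cut at about 4.8% in these data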;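 also: value is the 4 h activation minus the activation read at time zero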
Numbers without * were called inactive; i = inactive; . = no result given; ! = not confirmed by another sample. Shown are actives, neighbours in structure and some others; about 3.4% of the full set was active somewhere.

SMILES	NRP1-CendR mod	ADAM17 inh	ADAM10 inh	HGIII-sPLA2 inh	KLK7 zymogen act	proKLK7 act conf	EDANS interfere
O=C(Cc1ccc([N+](=O)[O-])cc1)NCc1ccccc1Cl	-8.3	4.4	4.3	4.5	40.1*	-0.7	-1.2
Cc1ccsc1C1Nc2ccccc2-c2nc3ccccc3n21 (stereo not given)	-5.2	i	i	15.6	63.4*	-21.3	-18.9
CCc1cc2c(COC(=O)c3cc(S(=O)(=O)N4CCOCC4)ccc3F)cc(=O)oc2cc1O	14.2	-198.9	i	-11.2	113.2*	445.5*	455.7*
CNc1cncc(-c2cccc(O)c2)n1	-9.2	i	i	-9.4	37.4*	35.1*	36.4*
CCCCn1c(=NC(=O)c2ccco2)c(C(=O)OCC)cc2c(=O)n3cccc(C)c3nc21	-0.4	i	i	11.2	18.1*	2.4	-0.9
COC(=O)[C@]12CCCCC=C1N(Cc1ccc(OC)cc1)C(=O)[C@@H]2CC(=O)NCCC(C)C	.	1.1	4.5	-10.8	0.6	.	.
COC(CNC(=O)c1ccc2nc3ccccc3c(=O)n2c1)OC	3.1	-373.9	i	-0.7	27.9*	61.6*	68.4*
O=C(Oc1ccc2ccc(=O)oc2c1)c1cccs1	-1.5	i	i	-2.2	580.8*	788.9*	771.1*
CC(/C=N/NC(=O)CSc1nnc(SCc2ccc(C)cc2)s1)=C\c1ccco1	.	3.0	6.8	-19.6	-0.4	.	.
Cc1ccnc(NC(=S)N2CCC(Nc3cccc(C(F)(F)F)c3)CC2)c1	.	-0.7	4.8	3.9	.	.	.
CCOCCCn1c(=NC(=O)c2cccnc2)c(C(=O)OCC)cc2c(=O)n3ccccc3nc21	7.0	i	i	2.5	29.3*	2.9	4.5*!
COCCCn1c(=N)c(C(N)=S)cc2c(=O)n3cccc(C)c3nc21	-2.6	i	i	6.5	35.4*	21.4*	24.3*
CS(=O)(=O)NN1C(=O)c2ccccc2NC1c1c[nH]c2ccccc12 (stereo not given)	-18.1	-54.3	-184.3	-25.9	13.6*	0.9	1.8
O=C(CCc1ccccc1)N[C@H]1C(=O)CCC[C@]12C(=O)N(Cc1ccccc1)c1ccccc12	.	0.7	-1.8	-5.7	0.2	.	.
Cc1ccc(S(=O)(=O)/N=C2/C=C(C3C(=O)CC(C)(C)CC3=O)C(=O)c3ccccc32)cc1	-4.0	0.2	-4.0	-18.0	0.8	.	.
O=C(Cc1ccc([N+](=O)[O-])cc1)NCc1cccnc1	7.1	-2.5	-4.3	8.0	-0.3	.	.
COc1ccc(NC(=O)CN2C(=O)c3cccc4cccc2c34)c(OC)c1	-3.2	-27.4	-92.3	-7.9	304.2*	59.1*	67.1*
Nc1[nH]c(C(=O)c2ccccc2)c(-c2ccc(Cl)cc2)c1C(=O)NCCC1=CCCCC1	.	-1.1	0.0	-0.8	.	.	.
COc1ccc(/C=C2\CCc3c2nc2ccccc2c3C(=O)O)cc1OC	1.9	-78.6	-193.8	-26.9	15.9*	55.0*	65.5*
COc1ccc(-c2cc(-c3nnc4sc(-c5cccs5)nn34)[nH]n2)cc1	.	2.0	4.4	-5.5	-0.5	.	.
COc1cccc2[nH]c3c(N4CCCCC4)ncnc3c12	-7.5	-97.3	-299.0	-3.4	8.4	.	.
Cc1ccc2nc(-c3ccc(NC(=O)CSc4nnc(Cc5cccs5)n4C)cc3)sc2c1	.	i	i	-17.5	149.4*	157.3*	86.4*
COc1cccc2cc(C(C)N(CCCN3CCOCC3)C(=S)Nc3c(C)cccc3C)oc12 (stereo not given)	-6.3	1.5	-2.7	0.0	-0.1	.	.
O=C(Cc1cc(=O)oc2cc(O)ccc12)NC(Cc1ccc(Cl)cc1)C(=O)O (stereo not given)	-10.3	i	i	-3.6	45.7*	65.0*	68.0*
CCC(CC)c1nnc(NC(=O)c2ccc(S(=O)(=O)N3CCc4ccccc4C3)cc2)s1	-2.9	-2.5	-10.0	14.8	-0.6	.	.
O=C(NC1CCCCC1)c1cc(S(=O)(=O)N2CCN(c3ccccc3)CC2)ccc1Cl	-2.5	-1.2	5.8	-1.2	0.8	.	.
C#CCNC(=O)C[C@H]1C(=O)N(CCCOC)C2=CCCCC[C@]21C(=O)OC	.	4.2	6.0	11.3	-0.2	.	.
